Sampled rows, rich in hits. Any-hit rate of the full collection: about 5.9%.
GLP1R cytotox: cytotoxicity in counter-screen for GLP-1R inverse agonists | Potency, µM (doses to about 38.3 µM), for the others: top-dose activity change, negative = inhibition, most hits filed as inhibitors | HEK293 cAMP-luciferase reporter cells, luminescence, 24 h | AID 624418 | 0.13% of 410,000 active;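 also: loss of luciferase light is scored as toxicity; % is scaled to controls: 0 for no effect and ±100 for the full control effect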
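Quantitative HTS format, 1536 wells, 200 cells/uL seeded. Compounds: 23 nL, 24 h, 37 °C. Detection: luciferase reagent, luminescence at 12 min RT; decreased signal taken as cytotoxic.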
Gal4-VP16 FLuc: Gal4-VP16 reporter inhibition counter-screen | Drosophila S2 Gal4-VP16 UAS-luciferase, luminescence, 20 h | AID 2546 | 3.5% of 310,000 active | Potency, µM (top dose mostly 53.6 µM), for inactives: at the top dose activity, negative = inhibition, usual class: inhibitors;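 also: Gal4-VP16 expression switched on by copper sulfate through the metallothionein promoter; % is scaled to controls: 0 for no effect and ±100 for the full control effect; nearly all actives have a fitted effect of over 50% in size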
GLP-1R inv ag: acts as inverse agonist at human GLP-1 receptor | P43220 | HEK293 GLP-1R CRE-luciferase, luminescence, 24 h; GLP-1R form is constitutively active | Potency, µM (top dose mostly 38.3 µM), without a hit: at the highest dose activity change, negative = inhibition, usual class: inhibitors | 1.6% of 410,000 active; also: % is scaled to controls: 0 for no effect and ±100 for the full control effect; nearly all actives have a fitted effect of over 55% in size
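Luminescence readout: a drop in cAMP-driven luciferase signal flags inverse agonism at a constitutively active GLP-1R stably expressed in HEK293. Compound exposure lasted 24 hr at 37 deg C, 5% CO2.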
RORgamma inh: ROR gamma (mouse) transcription inhibition; Potency, µM (series often up to 53.6 µM), without a hit: at the highest dose activity change, negative = inhibition, usual class: inhibitors; 5.4% of 310,000 active; P51450; Drosophila S2 Gal4-RORgamma UAS-luciferase reporter, 20 h; also: % is scaled to controls: 0 for no effect and ±100 for the full control effect; nearly all actives have a fitted effect of over 60% in size
Target sequence (P51450 whole entry, looked up, the tested form may be a part): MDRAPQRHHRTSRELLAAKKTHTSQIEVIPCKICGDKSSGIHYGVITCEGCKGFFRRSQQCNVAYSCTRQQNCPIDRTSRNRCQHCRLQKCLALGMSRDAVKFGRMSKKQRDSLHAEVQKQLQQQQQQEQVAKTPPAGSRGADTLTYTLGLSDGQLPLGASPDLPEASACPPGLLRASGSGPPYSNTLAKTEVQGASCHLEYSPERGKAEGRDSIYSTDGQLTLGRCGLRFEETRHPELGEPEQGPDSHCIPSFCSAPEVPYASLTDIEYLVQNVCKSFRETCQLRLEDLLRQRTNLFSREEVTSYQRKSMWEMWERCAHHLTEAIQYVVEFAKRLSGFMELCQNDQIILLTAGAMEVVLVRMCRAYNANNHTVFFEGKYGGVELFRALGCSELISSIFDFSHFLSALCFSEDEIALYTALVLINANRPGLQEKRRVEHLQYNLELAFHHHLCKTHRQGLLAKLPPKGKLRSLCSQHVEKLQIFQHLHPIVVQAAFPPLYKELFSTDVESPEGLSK
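Drosophila Schneider cells stably carrying a metallothionein-driven Gal4 DBD–ROR gamma fusion and a UAS-Photinus luciferase reporter were exposed to compound for 1 hr, then induced with copper sulfate (700 uM final) for 20 hr at ambient temperature before luminescence reading.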
GLP1R ag: agonists of human GLP-1 receptor | Potency, µM (doses to about 45.6 µM), for inactives: at the top dose activation, actives largely listed as activators | P43220 | HEK293 GLP-1R CRE-luciferase, luminescence, 4-6 h; cells express a hypersensitive GLP-1R form | 0.007% of 380,000 active; also: % of control where 0% means no effect
The depositor's hits bear a star; ? = inconclusive; . = no result given; [ ] = remark or other dose. Calls follow the shape of the dose curve; as a rule, active = well fitted curve in the direction sought with a large enough effect; inconclusive = small, poorly fitted or top-dose-only effect, or another doubt; inactive = no such curve, though single readings can be large; an effect the other way counts as inactive or inconclusive. Potency is read from the fitted curve at half-maximal effect.

SMILES	GLP1R cytotox	Gal4-VP16 FLuc	GLP-1R inv ag	RORgamma inh	GLP1R ag
COc1ccc(-c2oc3ccccc3c(=O)c2OC(C)=O)cc1	5.0%[0.307 µM]	?	4.8%[0.307 µM]	7.08µM*	-12.0%
COc1cccc(C(=O)c2sc(NC(C)C)nc2N)c1	?	11.2µM*	3.55µM*	?	-27.4%
CC(=O)Nc1ccc(N)cc1	-1.7%	12.1%	0.0%	-13.3%	-4.6%
CCn1c(C(=O)N2CCC(C(=O)NCCCSC3CCCCC3)CC2)cc2sccc21	-2.5%	14.1µM*	?	-59.9%	3.8%
CC(C)CC(=O)N/C(N)=N/c1nc2ccccc2o1	-2.8%	-2.9%	?	10µM*	7.9%
C=C(C)CNC(=S)NNC(=O)CCn1c2ccc(Cl)cc2c2cc(Cl)ccc21	-16.9%	0.501µM*	?	0.631µM*	-4.3%
COc1ccccc1Nc1nc(N)nc(CN2CCN(Cc3ccccc3)CC2)n1	?	13.0%	3.2%	-27.5%	3.0%
FC(F)(F)c1cccc(CN2CCC(c3cc(-c4cccs4)n[nH]3)CC2)c1	?	-19.6%	6.31µM*	6.7%	13.7%
COc1ccccc1CNc1cc(-c2ccoc2)ncn1	.	23.7%	.	-6.3%	.
O=C(CCSc1nnc(-c2ccncc2)o1)Nc1ccccc1	1.8%	-10.7%[0.365 µM]	1.0%	-43.9%	2.1%
CC1=C(c2ccccc2)C(=S)NC(C)(C)C1	-58.2%	7.08µM*	-43.4%	2.51µM*	0.0%
O=C(O)CCCn1cc(NC(=O)c2sc3ccccc3c2Cl)cn1	8.1%	5.01µM*	35.3%	14.1µM*	-1.6%
COCCCn1c(=O)c2sccc2n2c(CCCC(=O)Nc3cccc(OC)c3)nnc12	-17.9%	.	5.4%	.	.
COc1cccc2sc(NNC(=O)COc3ccccc3)nc12	6.5%	-19.1%	-18.9%	4.47µM*	7.3%
CCN(CC)S(=O)(=O)c1cccc(C(=O)N/N=C(\C)c2ccc(O)cc2O)c1	-6.7%[0.307 µM]	6.5%	-21.9%[0.307 µM]	12.6µM*	5.4%
Cc1ccc(CNC(=O)c2ccc(Cl)c(S(=O)(=O)N3CCCCC3)c2)cc1	2.9%	.	10µM*	.	1.7%
O=S(=O)(c1ccc(SCc2ccc(Br)cc2)nc1)N1CCCCC1	-0.2%	.	-38.2%	.	-11.7%
COc1ccc(CNc2ncnc3c2[nH]c2cc(OC)c(OC)cc23)cc1	0.5%	-10.7%	?	5.6%	16.0%
O=C(CCn1c(=S)[nH]c2ccccc2c1=O)N1CCOCC1	7.7%	-2.4%	5.1%	28.9%	-3.6%
COc1cccc(C(=O)N(Cc2sccc2C)C2CCS(=O)(=O)C2)c1 (centres undefined)	1.5%	.	2.4%	.	.
O=C(Nc1nccs1)c1ccc(-c2ccc(Cl)cc2)o1	?	?	?	3.98µM*	-3.5%
Cc1ccc(-n2c(CSc3nc(C)cc(C)n3)n[nH]c2=S)cc1	-0.3%	-13.3%	1.1%	14.1µM*	3.4%
O=C(NNc1cc(N2CCOCC2)nc(N2CCOCC2)n1)c1ccc(Cl)c(Cl)c1	-13.2%	?	?	14.1µM*	-5.8%
O=C(N/N=C/C(Cl)=C/c1ccccc1)c1ccccn1	10.9%[0.307 µM]	?	8.4%[0.307 µM]	?	-13.1%
CC(=O)NC(NC(=S)Nc1ccc(N=Nc2ccccc2)cc1)C(Cl)(Cl)Cl (centres undefined)	-22.4%	5.01µM*	?	7.08µM*	-21.8%
SMILES	GLP1R cytotox	Gal4-VP16 FLuc	GLP-1R inv ag	RORgamma inh	GLP1R ag
NCCCC[C@H](NC(=O)[C@@H]1CCCN1C(=O)[C@@H](N)CCCN=C(N)N)C(=O)N1CCC[C@H]1C(=O)N[C@@H](CCC(N)=O)C(=O)N[C@@H](CCC(N)=O)C(=O)N[C@@H](Cc1ccccc1)C(=O)O	.	2.2%	.	10.3%	.
O=C(c1cn(-c2ccccc2)nc1-c1ccccc1)N1CCOCC1	-5.6%	-1.7%	-26.5%	15.2%	-0.1%
COc1cc(C2c3c(-c4cc(C)ccc4O)n[nH]c3C(=O)N2CCCO)ccc1OCCC(C)C (centres undefined)	-19.6%	.	?	.	.
CCc1nc(NC(C)C)c2oc3ccccc3c2n1	7.2%	-0.8%	?	12.6µM*	12.8%
CCn1c(Cc2ccccc2)n[nH]c1=S	3.6%	-25.0%	12.4%	?	-0.1%
COc1ccc(C2=NC(c3ccccc3)CO2)cc1 (centres undefined)	.	12.6µM*	.	10µM*	.
CC(C)(CNC(=O)c1sc2cc(Cl)ccc2c1Cl)N1CCOCC1	5.2%	.	10µM*	.	31.2%
CC1(OC(=O)c2cnc3ccccc3n2)C(=O)C=C2C=C(c3ccsc3)OC=C2C1=O (centres undefined)	.	-8.8%	.	14.6%	.
CC(C)(C)c1ccc(C(=O)NC(=S)N2CCCC2)cc1	-21.6%	0.891µM*	-14.6%	0.708µM*	21.3%
COc1ccc(C2c3ccc4ccccc4c3Oc3ncn(CCN(C)C)c(=N)c32)cc1 (centres undefined)	?	?	3.98µM*	31.6µM*	26.8%
COc1ccc(OCc2ccc(-c3nc(C#N)c(NCc4ccc(F)cc4)o3)o2)cc1	-7.7%	.	?	.	.
CC1=NOC(=O)/C1=C/c1ccc(O)c(Cl)c1	2.3%	15.8µM*	-2.6%	11.2µM*	6.1%
CCC(Oc1ccccc1)C(=O)Nc1cc(-c2ccccc2F)nn1-c1ccccc1 (centres undefined)	13.3%	.	?	.	.
COc1ccc(C)cc1NC(=O)CN1CCN(c2ccccc2F)CC1	20.5%	1.1%	?	-0.3%	8.1%
CC(=O)OC[C@@H]1O[C@@H](O/N=C2/C[C@@H](O)[C@@H](O)[C@@H]3[C@@H]4C(=O)N(Cc5ccccc5)C(=O)[C@H]4CC[C@H]23)[C@H](OC(C)=O)[C@H](OC(C)=O)[C@@H]1OC(C)=O	.	-0.1%[10 µM]	.	-5.3%[10 µM]	.
COc1ccccc1C(=O)N1c2ccccc2C(C)(c2ccc(Cl)cc2)CC1(C)C (centres undefined)	-8.5%	.	?	.	.
COc1cc(C2C(C(=O)Nc3ccccc3)=C(C)Nc3nnnn32)cc(OC)c1OC (centres undefined)	7.8%	.	?	.	-3.4%
CC1=C(C(=O)OCCOc2ccccc2)C(c2ccc(C)o2)C2=C(CC(C)(C)CC2=O)N1 (centres undefined)	10.1%	1.8%	7.94µM*	-27.8%	-0.7%
CCC1=C2CC[C@H]3C(=O)NC(=O)[C@H]3[C@H]2[C@@]2(C)C(=O)N(CC3CC3)C(=O)N2C1=O	.	1.7%	.	-7.6%	.
O=C(Nc1ncc(Cc2ccc(SC(F)F)cc2)s1)c1ccccc1	-24.7%	20µM*	?	12.6µM*	-1.2%
COc1ccc(C(C)=O)cc1CSc1nnc(-c2ccccc2O)n1-c1ccccc1	-2.7%	-12.7%	-6.5%	2.82µM*	0.3%
O=[N+]([O-])c1ccc2[nH]c(O)c(N=NC(=S)Nc3cccnc3)c2c1	?	-1.0%	2.3%	0.3%	-0.5%
CCOC(=O)c1c(C)[nH]c(C)c1S(=O)(=O)N(C)CC(=O)Nc1ccc(C)cc1C	1.2%	.	-10.4%	.	.
COc1ccc(CC(=O)NCc2ccc3c(c2)CCN3C(=O)c2ccc(C)cc2)cc1OC	0.9%	.	-6.2%	.	.
CN(C)S(=O)(=O)c1cccc(NC(=S)N/N=C/c2ccco2)c1	12.1%	3.16µM*	?	1.12µM*	-0.8%

From PubChem BioAssay
